From ChEMBL document CHEMBL1961873, “Compounds: GSK PKIS; Assays: Nanosyn kinase panel” (2012)

Legend:
[1] = molecular target: PAS domain-containing serine/threonine-protein kinase (Homo sapiens) (UniProt Q96RG2); details: at 0.1 µM
[2] = molecular target: PAS domain-containing serine/threonine-protein kinase (Homo sapiens) (UniProt Q96RG2); details: at 1 µM
[3] = molecular target: Phosphorylase b kinase gamma catalytic chain, skeletal muscle/heart isoform (Homo sapiens) (UniProt Q16816); details: at 0.1 µM
[4] = molecular target: Phosphorylase b kinase gamma catalytic chain, skeletal muscle/heart isoform (Homo sapiens) (UniProt Q16816); details: at 1 µM
[5] = molecular target: Phosphorylase b kinase gamma catalytic chain, liver/testis isoform (Homo sapiens) (UniProt P15735); details: at 0.1 µM
[6] = molecular target: Phosphorylase b kinase gamma catalytic chain, liver/testis isoform (Homo sapiens) (UniProt P15735); details: at 1 µM
[7] = molecular target: Serine/threonine-protein kinase pim-1 (Homo sapiens) (UniProt P11309); details: at 0.1 µM
[8] = molecular target: Serine/threonine-protein kinase pim-1 (Homo sapiens) (UniProt P11309); details: at 1 µM
[9] = molecular target: Serine/threonine-protein kinase pim-2 (Homo sapiens) (UniProt Q9P1W9); details: at 0.1 µM
[10] = molecular target: Serine/threonine-protein kinase pim-2 (Homo sapiens) (UniProt Q9P1W9); details: at 1 µM
[11] = molecular target: Serine/threonine-protein kinase pim-3 (Homo sapiens) (UniProt Q86V86); details: at 0.1 µM
[12] = molecular target: Serine/threonine-protein kinase pim-3 (Homo sapiens) (UniProt Q86V86); details: at 1 µM
[13] = molecular target: MAP kinase-activated protein kinase 5 (Homo sapiens) (UniProt Q8IW41); details: at 0.1 µM
[14] = molecular target: MAP kinase-activated protein kinase 5 (Homo sapiens) (UniProt Q8IW41); details: at 1 µM
[15] = molecular target: Serine/threonine-protein kinase SIK1 (Homo sapiens) (UniProt P57059); details: at 0.1 µM
[16] = molecular target: Serine/threonine-protein kinase SIK1 (Homo sapiens) (UniProt P57059); details: at 1 µM
[17] = molecular target: Serine/threonine-protein kinase SIK2 (Homo sapiens) (UniProt Q9H0K1); details: at 0.1 µM
[18] = molecular target: Serine/threonine-protein kinase SIK2 (Homo sapiens) (UniProt Q9H0K1); details: at 1 µM
[19] = molecular target: Serine/threonine-protein kinase TBK1 (Homo sapiens) (UniProt Q9UHD2); details: at 0.1 µM
[20] = molecular target: Serine/threonine-protein kinase TBK1 (Homo sapiens) (UniProt Q9UHD2); details: at 1 µM
[21] = molecular target: Testis-specific serine/threonine-protein kinase 1 (Homo sapiens) (UniProt Q9BXA7); details: at 0.1 µM
[22] = molecular target: Testis-specific serine/threonine-protein kinase 1 (Homo sapiens) (UniProt Q9BXA7); details: at 1 µM
[23] = molecular target: Testis-specific serine/threonine-protein kinase 2 (Homo sapiens) (UniProt Q96PF2); details: at 0.1 µM
[24] = molecular target: Testis-specific serine/threonine-protein kinase 2 (Homo sapiens) (UniProt Q96PF2); details: at 1 µM
[25] = molecular target: Casein kinase I isoform alpha (Homo sapiens) (UniProt P48729); details: at 0.1 µM
[26] = molecular target: Casein kinase I isoform alpha (Homo sapiens) (UniProt P48729); details: at 1 µM
[27] = molecular target: Casein kinase I isoform gamma-1 (Homo sapiens) (UniProt Q9HCP0); details: at 0.1 µM
[28] = molecular target: Casein kinase I isoform gamma-1 (Homo sapiens) (UniProt Q9HCP0); details: at 1 µM
[29] = molecular target: Casein kinase I isoform gamma-2 (Homo sapiens) (UniProt P78368); details: at 0.1 µM
[30] = molecular target: Casein kinase I isoform gamma-2 (Homo sapiens) (UniProt P78368); details: at 1 µM
[31] = molecular target: Casein kinase I isoform gamma-3 (Homo sapiens) (UniProt Q9Y6M4); details: at 0.1 µM
[32] = molecular target: Casein kinase I isoform gamma-3 (Homo sapiens) (UniProt Q9Y6M4); details: at 1 µM
[33] = molecular target: Cyclin-dependent kinase 1 (Homo sapiens) (UniProt P06493); details: at 0.1 µM
[34] = molecular target: Cyclin-dependent kinase 1 (Homo sapiens) (UniProt P06493); details: at 1 µM
[35] = molecular target: Cyclin-dependent kinase 2 (Homo sapiens) (UniProt P24941); details: at 0.1 µM
[36] = molecular target: Cyclin-dependent kinase 2 (Homo sapiens) (UniProt P24941); details: at 1 µM
[37] = molecular target: Cyclin-dependent kinase 2 (Homo sapiens) (UniProt P24941); details: at 0.1 µM; remark: listed apart in the source
[38] = molecular target: Cyclin-dependent kinase 2 (Homo sapiens) (UniProt P24941); details: at 1 µM; remark: listed apart in the source
[39] = molecular target: T1, CDK3/Cyclin E (Homo sapiens) (UniProt P24864+Q00526); details: at 0.1 µM
[40] = molecular target: T1, CDK3/Cyclin E (Homo sapiens); details: at 1 µM
[41] = molecular target: Cyclin-dependent kinase 4 (Homo sapiens) (UniProt P11802); details: at 0.1 µM
[42] = molecular target: Cyclin-dependent kinase 4 (Homo sapiens) (UniProt P11802); details: at 1 µM
[43] = molecular target: Cyclin-dependent kinase 5 (Homo sapiens) (UniProt Q00535); details: at 0.1 µM
[44] = molecular target: Cyclin-dependent kinase 5 (Homo sapiens) (UniProt Q00535); details: at 1 µM
[45] = molecular target: Cyclin-dependent kinase 6 (Homo sapiens) (UniProt Q00534); details: at 0.1 µM
[46] = molecular target: Cyclin-dependent kinase 6 (Homo sapiens) (UniProt Q00534); details: at 1 µM
[47] = molecular target: Dual specificity protein kinase CLK2 (Homo sapiens) (UniProt P49760); details: at 0.1 µM
[48] = molecular target: Dual specificity protein kinase CLK2 (Homo sapiens) (UniProt P49760); details: at 1 µM
[49] = molecular target: Dual specificity protein kinase CLK3 (Homo sapiens) (UniProt P49761); details: at 0.1 µM
[50] = molecular target: Dual specificity protein kinase CLK3 (Homo sapiens) (UniProt P49761); details: at 1 µM
[51] = molecular target: Dual specificity tyrosine-phosphorylation-regulated kinase 1A (Homo sapiens) (UniProt Q13627); details: at 0.1 µM
[52] = molecular target: Dual specificity tyrosine-phosphorylation-regulated kinase 1A (Homo sapiens) (UniProt Q13627); details: at 1 µM
[53] = molecular target: Dual specificity tyrosine-phosphorylation-regulated kinase 1B (Homo sapiens) (UniProt Q9Y463); details: at 0.1 µM
[54] = molecular target: Dual specificity tyrosine-phosphorylation-regulated kinase 1B (Homo sapiens) (UniProt Q9Y463); details: at 1 µM
[55] = molecular target: Dual specificity tyrosine-phosphorylation-regulated kinase 2 (Homo sapiens) (UniProt Q92630); details: at 0.1 µM
[56] = molecular target: Dual specificity tyrosine-phosphorylation-regulated kinase 2 (Homo sapiens) (UniProt Q92630); details: at 1 µM

Sequence of Serine/threonine-protein kinase SIK1 (Homo sapiens) (P57059 whole entry): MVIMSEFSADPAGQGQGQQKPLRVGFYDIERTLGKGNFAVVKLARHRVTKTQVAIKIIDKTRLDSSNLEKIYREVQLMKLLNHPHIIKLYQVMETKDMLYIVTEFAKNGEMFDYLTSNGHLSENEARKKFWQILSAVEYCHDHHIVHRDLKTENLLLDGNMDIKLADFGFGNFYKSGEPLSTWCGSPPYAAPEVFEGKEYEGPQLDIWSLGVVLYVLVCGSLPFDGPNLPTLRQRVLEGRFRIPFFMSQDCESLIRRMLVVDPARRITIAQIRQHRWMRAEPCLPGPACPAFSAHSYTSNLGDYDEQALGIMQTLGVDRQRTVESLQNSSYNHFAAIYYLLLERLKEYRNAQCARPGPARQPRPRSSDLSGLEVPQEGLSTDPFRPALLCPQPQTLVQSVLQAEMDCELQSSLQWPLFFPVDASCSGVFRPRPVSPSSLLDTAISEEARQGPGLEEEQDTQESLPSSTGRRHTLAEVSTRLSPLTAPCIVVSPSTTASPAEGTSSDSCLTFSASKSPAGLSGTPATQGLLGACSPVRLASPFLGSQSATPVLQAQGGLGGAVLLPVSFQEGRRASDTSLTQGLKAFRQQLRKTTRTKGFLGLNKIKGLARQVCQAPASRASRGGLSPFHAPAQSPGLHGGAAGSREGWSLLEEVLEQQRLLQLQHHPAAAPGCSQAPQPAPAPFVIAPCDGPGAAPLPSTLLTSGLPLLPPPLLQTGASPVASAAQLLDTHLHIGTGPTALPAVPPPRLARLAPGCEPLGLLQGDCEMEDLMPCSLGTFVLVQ
Sequence of Casein kinase I isoform gamma-2 (Homo sapiens) (P78368 whole entry, looked up, canonical isoform): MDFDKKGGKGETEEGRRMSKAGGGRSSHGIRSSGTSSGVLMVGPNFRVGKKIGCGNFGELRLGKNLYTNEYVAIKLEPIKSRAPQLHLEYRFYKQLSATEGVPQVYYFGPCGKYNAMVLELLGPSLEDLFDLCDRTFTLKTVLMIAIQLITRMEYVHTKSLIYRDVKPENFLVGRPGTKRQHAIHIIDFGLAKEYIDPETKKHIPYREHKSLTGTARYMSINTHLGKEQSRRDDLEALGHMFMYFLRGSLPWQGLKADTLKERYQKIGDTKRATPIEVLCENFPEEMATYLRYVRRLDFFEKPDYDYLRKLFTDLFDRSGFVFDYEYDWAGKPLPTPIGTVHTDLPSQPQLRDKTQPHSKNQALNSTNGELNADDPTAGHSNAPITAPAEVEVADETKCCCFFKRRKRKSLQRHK
Sequence of Cyclin-dependent kinase 5 (Homo sapiens) (Q00535 whole entry, looked up): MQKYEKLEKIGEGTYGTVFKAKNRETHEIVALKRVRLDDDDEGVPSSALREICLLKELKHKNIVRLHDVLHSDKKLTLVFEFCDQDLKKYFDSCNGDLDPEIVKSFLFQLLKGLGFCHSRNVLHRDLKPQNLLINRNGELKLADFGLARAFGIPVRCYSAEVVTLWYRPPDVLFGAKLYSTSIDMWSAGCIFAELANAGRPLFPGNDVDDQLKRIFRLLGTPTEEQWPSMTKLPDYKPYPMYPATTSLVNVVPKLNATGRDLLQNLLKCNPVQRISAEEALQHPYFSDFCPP
Sequence of MAP kinase-activated protein kinase 5 (Homo sapiens) (Q8IW41 whole entry): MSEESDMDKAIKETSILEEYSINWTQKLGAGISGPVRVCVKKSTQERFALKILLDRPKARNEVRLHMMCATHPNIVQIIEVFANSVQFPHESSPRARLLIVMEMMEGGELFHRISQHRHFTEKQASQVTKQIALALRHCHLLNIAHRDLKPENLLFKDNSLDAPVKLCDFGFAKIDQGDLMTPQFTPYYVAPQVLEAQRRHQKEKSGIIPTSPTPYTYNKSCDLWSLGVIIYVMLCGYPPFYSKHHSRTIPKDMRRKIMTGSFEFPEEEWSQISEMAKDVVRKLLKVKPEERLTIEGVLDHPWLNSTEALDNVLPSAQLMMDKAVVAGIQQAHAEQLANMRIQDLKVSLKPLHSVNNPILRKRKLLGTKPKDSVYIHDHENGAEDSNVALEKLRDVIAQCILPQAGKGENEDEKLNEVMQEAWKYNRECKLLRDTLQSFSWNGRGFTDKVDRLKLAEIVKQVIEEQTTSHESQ
Sequence of Testis-specific serine/threonine-protein kinase 2 (Homo sapiens) (Q96PF2 whole entry, canonical isoform): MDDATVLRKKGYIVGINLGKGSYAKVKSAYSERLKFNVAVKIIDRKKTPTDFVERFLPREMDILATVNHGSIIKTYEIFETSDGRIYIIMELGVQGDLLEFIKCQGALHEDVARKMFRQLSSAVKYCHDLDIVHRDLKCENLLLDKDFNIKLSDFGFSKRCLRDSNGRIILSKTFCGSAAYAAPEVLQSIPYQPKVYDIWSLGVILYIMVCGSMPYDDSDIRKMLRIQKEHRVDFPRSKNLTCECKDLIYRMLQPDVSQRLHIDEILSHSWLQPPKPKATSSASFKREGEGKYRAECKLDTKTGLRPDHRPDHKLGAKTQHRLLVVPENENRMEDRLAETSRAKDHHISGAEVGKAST
Sequence of Testis-specific serine/threonine-protein kinase 1 (Homo sapiens) (Q9BXA7 whole entry): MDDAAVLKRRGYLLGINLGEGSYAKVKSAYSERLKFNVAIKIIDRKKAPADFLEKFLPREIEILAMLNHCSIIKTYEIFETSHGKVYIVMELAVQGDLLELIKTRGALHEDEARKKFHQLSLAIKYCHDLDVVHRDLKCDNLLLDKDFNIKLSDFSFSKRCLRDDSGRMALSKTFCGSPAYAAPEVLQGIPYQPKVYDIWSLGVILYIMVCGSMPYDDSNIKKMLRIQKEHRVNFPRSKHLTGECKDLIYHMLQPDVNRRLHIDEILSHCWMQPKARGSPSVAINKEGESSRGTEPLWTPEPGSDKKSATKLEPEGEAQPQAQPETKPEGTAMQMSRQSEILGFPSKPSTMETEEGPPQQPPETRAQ
Sequence of Cyclin-dependent kinase 6 (Homo sapiens) (Q00534 whole entry): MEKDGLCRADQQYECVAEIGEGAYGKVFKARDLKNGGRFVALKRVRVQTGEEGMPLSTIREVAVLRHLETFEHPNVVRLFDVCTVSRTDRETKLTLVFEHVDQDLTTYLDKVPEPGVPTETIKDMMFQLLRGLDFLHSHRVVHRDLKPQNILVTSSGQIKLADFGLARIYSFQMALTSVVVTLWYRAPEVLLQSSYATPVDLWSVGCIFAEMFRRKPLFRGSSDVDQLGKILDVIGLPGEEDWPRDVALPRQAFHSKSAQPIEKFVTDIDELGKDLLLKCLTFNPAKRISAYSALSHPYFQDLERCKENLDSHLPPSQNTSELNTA
Sequence of Dual specificity tyrosine-phosphorylation-regulated kinase 2 (Homo sapiens) (Q92630 whole entry): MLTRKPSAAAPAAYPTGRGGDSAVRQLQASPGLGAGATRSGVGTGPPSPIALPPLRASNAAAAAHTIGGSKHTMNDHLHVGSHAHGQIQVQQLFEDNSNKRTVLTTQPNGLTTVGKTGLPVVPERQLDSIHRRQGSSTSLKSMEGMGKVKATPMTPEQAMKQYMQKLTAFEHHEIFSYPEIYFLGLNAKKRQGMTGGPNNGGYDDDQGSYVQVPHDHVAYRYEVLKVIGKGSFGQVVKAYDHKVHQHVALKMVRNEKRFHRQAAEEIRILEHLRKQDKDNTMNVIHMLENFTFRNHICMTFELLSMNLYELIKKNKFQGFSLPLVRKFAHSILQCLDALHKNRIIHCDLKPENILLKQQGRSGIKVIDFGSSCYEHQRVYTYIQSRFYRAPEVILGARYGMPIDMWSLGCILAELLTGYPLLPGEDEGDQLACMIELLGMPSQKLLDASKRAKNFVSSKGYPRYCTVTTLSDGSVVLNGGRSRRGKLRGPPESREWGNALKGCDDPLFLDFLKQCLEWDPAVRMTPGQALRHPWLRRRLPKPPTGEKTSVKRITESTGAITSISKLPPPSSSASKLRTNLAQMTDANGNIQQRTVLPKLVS
Sequence of Serine/threonine-protein kinase pim-2 (Homo sapiens) (Q9P1W9 whole entry, looked up): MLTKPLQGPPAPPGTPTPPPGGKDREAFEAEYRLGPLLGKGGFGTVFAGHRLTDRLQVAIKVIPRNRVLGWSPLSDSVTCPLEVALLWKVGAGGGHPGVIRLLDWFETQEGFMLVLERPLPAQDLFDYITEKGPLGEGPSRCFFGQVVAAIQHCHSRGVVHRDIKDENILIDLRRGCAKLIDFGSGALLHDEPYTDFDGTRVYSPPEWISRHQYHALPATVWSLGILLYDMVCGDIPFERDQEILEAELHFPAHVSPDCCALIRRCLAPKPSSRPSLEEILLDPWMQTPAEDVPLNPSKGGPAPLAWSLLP
T1 sequence (P24864 whole entry, looked up): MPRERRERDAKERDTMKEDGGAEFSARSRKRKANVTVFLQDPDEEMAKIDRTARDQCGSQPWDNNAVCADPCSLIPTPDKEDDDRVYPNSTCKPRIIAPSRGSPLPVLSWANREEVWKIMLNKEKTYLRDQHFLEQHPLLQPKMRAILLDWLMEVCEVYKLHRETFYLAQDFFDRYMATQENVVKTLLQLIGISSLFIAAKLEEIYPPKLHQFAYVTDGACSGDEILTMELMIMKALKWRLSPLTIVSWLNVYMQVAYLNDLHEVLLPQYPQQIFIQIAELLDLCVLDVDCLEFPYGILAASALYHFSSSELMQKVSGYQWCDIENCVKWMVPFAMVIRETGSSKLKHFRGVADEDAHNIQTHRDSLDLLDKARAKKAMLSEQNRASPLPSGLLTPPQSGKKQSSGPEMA
T1 sequence (Q00526 whole entry, looked up): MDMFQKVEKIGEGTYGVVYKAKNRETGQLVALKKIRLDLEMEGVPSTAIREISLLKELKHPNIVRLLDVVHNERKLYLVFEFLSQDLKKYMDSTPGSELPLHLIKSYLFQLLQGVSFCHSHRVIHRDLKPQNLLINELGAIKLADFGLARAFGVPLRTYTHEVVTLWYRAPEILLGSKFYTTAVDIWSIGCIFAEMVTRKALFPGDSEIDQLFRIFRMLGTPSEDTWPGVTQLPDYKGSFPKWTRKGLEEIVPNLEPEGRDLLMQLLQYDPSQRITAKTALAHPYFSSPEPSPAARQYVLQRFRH
Sequence of Cyclin-dependent kinase 1 (Homo sapiens) (P06493 whole entry, looked up): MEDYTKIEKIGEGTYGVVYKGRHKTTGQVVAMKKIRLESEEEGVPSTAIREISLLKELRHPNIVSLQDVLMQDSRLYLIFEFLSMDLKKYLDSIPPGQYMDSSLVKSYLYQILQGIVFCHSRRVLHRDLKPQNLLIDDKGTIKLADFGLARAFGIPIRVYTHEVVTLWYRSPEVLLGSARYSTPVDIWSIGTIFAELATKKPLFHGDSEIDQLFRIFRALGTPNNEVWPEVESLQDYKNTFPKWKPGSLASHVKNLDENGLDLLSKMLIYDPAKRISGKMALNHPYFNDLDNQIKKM

CNC(=O)Oc1cc(C)c(/C=C/c2cncc(C(=O)NC)c2)c(C)c1
inhibition [1]: 0.86%
inhibition [2]: -0.55%
inhibition [3]: 0.19%
inhibition [4]: 3.49%
inhibition [5]: 4.46%
inhibition [6]: 1.16%
inhibition [7]: 0.83%
inhibition [8]: 1.46%
inhibition [9]: -0.21%
inhibition [10]: 0.61%
inhibition [11]: -0.49%
inhibition [12]: 0.47%
inhibition [13]: 0.29%
inhibition [14]: -1.1%
inhibition [15]: 46.9%
inhibition [16]: 88.6%
inhibition [17]: 7.72%
inhibition [18]: 30.4%
inhibition [19]: 2.75%
inhibition [20]: 3.73%
inhibition [21]: 1.39%
inhibition [22]: 0.21%
inhibition [23]: 1.46%
inhibition [24]: -0.8%
inhibition [25]: 1.61%
inhibition [26]: 3.51%
inhibition [27]: 1.33%
inhibition [28]: 2.91%
inhibition [29]: 0.3%
inhibition [30]: 2.73%
inhibition [31]: 1.68%
inhibition [32]: 4.49%
inhibition [33]: -0.06%
inhibition [34]: -0.3%
inhibition [35]: 0.63%
inhibition [36]: -1.72%
inhibition [37]: 1.5%
inhibition [38]: 0.5%
inhibition [39]: 0.33%
inhibition [40]: 1.01%
inhibition [41]: 0.95%
inhibition [42]: 2.18%
inhibition [43]: 0.2%
inhibition [44]: -0.43%
inhibition [45]: -2.38%
inhibition [46]: 0.77%
inhibition [47]: 1.89%
inhibition [48]: 4.38%
inhibition [49]: 0.33%
inhibition [50]: 1.86%
inhibition [51]: -0.43%
inhibition [52]: 6.77%
inhibition [53]: -0.07%
inhibition [54]: 0.76%
inhibition [55]: 2.64%
inhibition [56]: 2.73%
